We go through 21 molecules from PubChem BioAssay (EPA / NIEHS).

A word on the AC50: it is the concentration at which the activity in the assay is half-maximal.

The structures appear in SMILES notation. Records with an inconclusive call do not appear. The source made the active and inactive calls. How the source made its calls, unless noted: active means hit-call score of the fitted dose curve at least 0.9, where 1 is the maximum; inconclusive means response in the unintended direction; inactive means score below 0.9.

In assay [1] the target is Cellular tumor antigen p53 (Homo sapiens) (UniProt P04637). The assay is described as follows: TOX21_p53_BLA_p2_ratio: Tox21 HCT-116 p53 Agonism Beta-lactamase Assay, Ratio, Phase 2 (AID 2283592). Summed up:
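Ratio endpoint: beta-lactamase cleavage of CCF4-AM, blue (460 nm) over green (530 nm). HCT116 reporter line; 16 h treatment, 37C; substrate 2 h RT.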

The nature of assay [2]: TOX21_p53_BLA_p5_viability: Viability Assessment in the Tox21 HCT-116 p53 Agonism Beta-lactamase Assay, Phase 5 (AID 2283600). Summed up: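 Luciferase-coupled ATP quantitation of cells treated for 16 h (37C, 5% CO2) with test chemicals delivered in DMSO via a 217-fold dilution; 4000 cells/well; reagent incubated 30 min at room temperature before luminescence reading.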
The target in assay [3] is Cellular tumor antigen p53 (Homo sapiens) (UniProt P04637). The assay is described as follows: TOX21_p53_BLA_p4_ratio: Tox21 HCT-116 p53 Agonism Beta-lactamase Assay, Ratio, Phase 4 (AID 2283601). Summed up: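 HCT-116 p53 beta-lactamase reporter cells (4000/well) preincubated 5 h, then compound (217-fold dilution of DMSO stock) for 16 h at 37C. CCF4-AM substrate added 2 h at room temperature; 460/530 nm emission ratio fitted upward versus DMSO.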

Assay [4] in a line: TOX21_p53_BLA_p3_viability: Viability Assessment in the Tox21 HCT-116 p53 Agonism Beta-lactamase Assay, Phase 3 (AID 2283593).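 Further: cells exposed to compound for 16 h before reading.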 Summed up: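 HCT116 cells, 4000/well, dosed 5 h after plating by pin transfer (217-fold dilution from DMSO stock) and incubated 16 h at 37C, 5% CO2. Viability read as ATP luminescence with CellTiter-Glo after 30 min at room temperature.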
In assay [5] the target is Cellular tumor antigen p53 (Homo sapiens) (UniProt P04637). Description: TOX21_p53_BLA_p3_ratio: Tox21 HCT-116 p53 Agonism Beta-lactamase Assay, Ratio, Phase 3 (AID 2283596). The method in brief:
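Cells were seeded at 4000/well, rested 5 h at 37C, then dosed with DMSO compound solutions (217-fold dilution) for 16 h. CCF4-AM substrate was loaded for 2 h at room temperature, and the 460/530 nm emission ratio was fitted for gain of signal versus DMSO.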

A short description of assay [6]: TOX21_p53_BLA_p4_viability: Viability Assessment in the Tox21 HCT-116 p53 Agonism Beta-lactamase Assay, Phase 4 (AID 2283597).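 Further: hits lower the luminescence signal meaning cytotoxicity.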 Summed up: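 Cytotoxicity was inferred from loss of CellTiter-Glo luminescence. HCT116 cells had been dosed with compounds after 5 h plating, incubated 16 h at 37C and 5% CO2, and exposed to the CCF4-AM substrate for 2 h.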
For assay [7], the target named is Cellular tumor antigen p53 (Homo sapiens) (UniProt P04637). The assay is described as follows: TOX21_p53_BLA_p5_ratio: Tox21 HCT-116 p53 Agonism Beta-lactamase Assay, Ratio, Phase 5 (AID 2283599). Summed up: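 HCT-116 p53-bla cells (4000/well) plated 5 h, dosed with compound (217-fold DMSO dilution) for 16 h at 37 C; CCF4-AM substrate 2 h at room temperature. Activity is the 460/530 nm emission ratio (405 nm excitation), fitted in gain-of-signal direction versus DMSO.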

Assay [8] addresses PGR (gene 5241) (UniProt P06401). The assay is described as follows: TOX21_PR_BLA_Followup_Antagonist_ratio: Tox21 HEK293 Progesterone Receptor (PR) Antagonism Beta-lactamase Follow-Up Assay, Ratio (AID 2283934). Summed up:
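Read-out: blue/green beta-lactamase FRET ratio (cleaved ch2 over uncleaved ch1), fitted relative to DMSO baseline. Cells: PR-UAS-bla HEK293T, GAL4-UAS reporter, stimulated with 1 nM R5020 final; 16 hr compound exposure, 37C.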

Assay [9] is described as follows: TOX21_PR_BLA_Followup_Agonist_viability: Viability Assessment in the Tox21 HEK293 Progesterone Receptor (PR) Agonism Beta-lactamase Follow-Up Assay (AID 2283935).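 Further: signal loss means lower viability so actives are cytotoxic.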 The method in brief:
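Luminescent ATP quantitation (CellTiter-Glo, 30 min, room temperature) in the same wells as the beta-lactamase read, on PR-UAS-bla HEK293T cells exposed to compound for 16 hr at 37C in 2% charcoal-stripped serum.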

The target of assay [10] is PGR (gene 5241) (UniProt P06401). The assay is described as follows: TOX21_PR_LUC_Followup_Agonist: Tox21 HEK293 Progesterone Receptor (PR) Agonism Luciferase Follow-Up Assay (AID 2283937; active means hit-call score of the fitted dose curve at least 0.9, where 1 is the maximum; inactive means score below 0.9). The method in brief: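 Luminescence read-out (ONE-Glo, 30 min at room temperature) of PR-driven luciferase in HEK293-PR-A-luc cells after 16 h compound exposure at 37C; gain of signal fitted relative to DMSO baseline.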

The target is the same in assay [11]. Description: TOX21_PR_LUC_Followup_Antagonist: Tox21 HEK293 Progesterone Receptor (PR) Antagonism Luciferase Follow-Up Assay (AID 2283938).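 Further: curve fitted upward as signal gain over DMSO baseline despite antagonist label.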 The method in brief:
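HEK293-PR-A-luc cells were precultured 5 days in medium with 10% charcoal-stripped FBS, seeded 3,000/well, then exposed to compounds in DMSO for 16 h at 37C. Luciferase was read by ONE-Glo luminescence after 30 min at room temperature.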

Assay [12] can be described thus: TOX21_PR_LUC_Followup_Antagonist_viability: Viability Assessment in the Tox21 HEK293 Progesterone Receptor (PR) Antagonism Luciferase Follow-Up Assay (AID 2283940). The method in brief: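 Read-out: CellTiter-Glo ATP luminescence, loss of signal taken as reduced viability. Cells: HEK293-PR-A-luc, 3,000/well, 5 h settling, then 16 h compound exposure at 37C, 0% CO2.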

A short description of assay [13]: TOX21_PR_LUC_Followup_Agonist_viability: Viability Assessment in the Tox21 HEK293 Progesterone Receptor (PR) Agonism Luciferase Follow-Up Assay (AID 2283941).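 Further: loss of signal means cytotoxicity so actives lower viability.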 The method in brief:
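Cytotoxicity counter-screen: ATP content by CellTiter-Glo luminescence, loss of signal = reduced viability. HEK293-PR-A-luc, 3,000 cells/well, compound exposure 16 h, 37C.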

PGR (gene 5241), sequence (P06401 whole entry, looked up, the tested form may be a part): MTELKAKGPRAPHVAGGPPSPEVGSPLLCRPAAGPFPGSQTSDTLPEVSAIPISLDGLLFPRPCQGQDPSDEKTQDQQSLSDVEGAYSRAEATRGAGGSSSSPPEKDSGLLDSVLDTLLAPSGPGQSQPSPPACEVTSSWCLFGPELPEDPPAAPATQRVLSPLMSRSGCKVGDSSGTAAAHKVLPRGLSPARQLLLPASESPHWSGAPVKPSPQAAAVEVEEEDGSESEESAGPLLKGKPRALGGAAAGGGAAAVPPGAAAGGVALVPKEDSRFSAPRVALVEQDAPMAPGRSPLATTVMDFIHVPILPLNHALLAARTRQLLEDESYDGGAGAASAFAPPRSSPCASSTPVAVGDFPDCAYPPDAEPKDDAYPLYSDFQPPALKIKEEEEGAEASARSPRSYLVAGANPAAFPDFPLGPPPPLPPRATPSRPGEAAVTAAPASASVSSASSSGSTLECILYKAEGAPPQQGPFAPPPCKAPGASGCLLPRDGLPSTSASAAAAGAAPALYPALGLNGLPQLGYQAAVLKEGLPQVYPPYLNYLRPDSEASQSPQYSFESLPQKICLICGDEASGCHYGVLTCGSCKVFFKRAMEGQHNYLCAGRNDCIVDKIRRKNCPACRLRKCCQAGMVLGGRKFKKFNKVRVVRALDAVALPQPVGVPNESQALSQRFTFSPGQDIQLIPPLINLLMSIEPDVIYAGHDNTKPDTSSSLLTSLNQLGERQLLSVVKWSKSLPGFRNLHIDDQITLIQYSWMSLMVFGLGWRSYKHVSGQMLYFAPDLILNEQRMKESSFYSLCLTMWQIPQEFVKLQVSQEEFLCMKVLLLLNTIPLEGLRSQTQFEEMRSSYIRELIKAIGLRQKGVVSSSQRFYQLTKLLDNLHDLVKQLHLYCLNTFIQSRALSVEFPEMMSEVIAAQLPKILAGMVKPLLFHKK
Cellular tumor antigen p53 (Homo sapiens), sequence (P04637 whole entry, looked up): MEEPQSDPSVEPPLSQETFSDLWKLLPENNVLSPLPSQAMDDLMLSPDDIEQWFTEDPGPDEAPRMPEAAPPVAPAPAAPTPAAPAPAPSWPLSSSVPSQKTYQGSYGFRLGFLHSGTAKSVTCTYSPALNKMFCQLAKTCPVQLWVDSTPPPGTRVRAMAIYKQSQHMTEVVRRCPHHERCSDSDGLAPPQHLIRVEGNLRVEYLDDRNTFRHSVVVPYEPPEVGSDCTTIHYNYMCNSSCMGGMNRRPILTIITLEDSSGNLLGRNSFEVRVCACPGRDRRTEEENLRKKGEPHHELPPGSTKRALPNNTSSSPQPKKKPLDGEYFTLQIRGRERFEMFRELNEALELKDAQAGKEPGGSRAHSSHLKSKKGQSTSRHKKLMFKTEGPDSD

`CN(CC(=O)N1CCOCC1)Cc1c(Cl)cccc1NC(=O)c1ccccc1`: the outcome in [1], in assay [2] and in assay [3] was inactive.

Regarding `CC(=O)OCC(C)C`, the outcome in assay [4] and in [5] was inactive.

Turning to `COC(=O)NN`, the result in [4], in assay [5], in [6], in assay [7] and in assay [2] was inactive.

As for `CCCOC(=O)c1ccc(N)cc1`, the result in assay [1] and in assay [3] was inactive.

In the case of `c1cnc2cc3c(cc2n1)C1CNCC3C1`, the outcome in assay [1] and in assay [3] was inactive.

Regarding `Nc1nc(NC2CC2)c2ncn([C@H]3C=C[C@@H](CO)C3)c2n1`, the outcome in assay [4], in assay [5], in [6], in assay [7] and in assay [2] was inactive.

As to `N[C@@H](CS)C(=O)O`, the result in assay [1], in [2] and in [3] was inactive.

For `CCOC(=O)Nc1ccc2c(c1)N(C(=O)CN(C)C)c1ccccc1CC2`, the molecule was called inactive in assay [4].

Take `O=C(/C=C/c1ccc(O)c(O)c1)O[C@@H](C(=O)O)[C@@H](OC(=O)/C=C/c1ccc(O)c(O)c1)C(=O)O`: the call in [4], in assay [5], in [6], in assay [7], in [2] and in [3] was inactive.

As to `CC(C(=O)O)c1ccc2c(c1)Cc1cccnc1O2` (stereo unspecified), the result in assay [4], in [5], in assay [6], in assay [7] and in [2] was inactive.

As to `Cc1cccc(C)c1NC(=O)CN1CCCCCC1`, the result in assay [1], in assay [2] and in assay [3] was inactive.

Turning to `CC(C)(C)NCCO`, the outcome in assay [1], in [2] and in assay [3] was inactive.

Turning to `CO[C@@]1(NC(=O)C(C(=O)O)c2ccc(O)cc2)C(=O)N2C(C(=O)O)=C(CSc3nnnn3C)CO[C@@H]21` (stereo partly specified), the result in assay [1], in assay [2] and in assay [3] was inactive.

With `CC1OCCC1=O` (stereo unspecified), the outcome in assay [1], in assay [2] and in assay [3] was inactive.

For `NC(=O)C1(N2CCCCC2)CCN(CCCC(=O)c2ccc(F)cc2)CC1`, the AC50 in [4] was 36.2 µM (active). In addition, the outcome in assay [5], in assay [6] and in assay [7] was inactive.

As to `CC(C)(C)CC(C)(C)c1ccc(Nc2ccc(C(C)(C)CC(C)(C)C)cc2)cc1`, in assay [4], the molecule was called inactive.

`CN1CCC(=C2c3ccccc3CC(=O)c3sccc32)CC1`: the result in assay [1] and in assay [3] was inactive.

Regarding `CN1CC[C@H](c2c(O)cc(O)c3c(=O)cc(-c4ccccc4Cl)oc23)[C@H](O)C1`, the outcome (in [1]; in assay [3]; in assay [9]; in the assay with PGR (gene 5241) [10]; in assay [12]; in assay [13]) was inactive. For the same molecule, the AC50 with PGR (gene 5241) [8] is 0.206 µM (active); with PGR (gene 5241) [11], 0.565 µM (active).

For `CC1(C)CC(O)CC(C)(C)N1`, the result in assay [1] and in [3] was inactive.

Consider `O=Cc1ccc(C(=O)O)cc1`, for which the outcome in [1], in [2] and in assay [3] was inactive.

Take `CNS(=O)(=O)Cc1ccc2[nH]cc(CCN(C)C)c2c1`: the result in assay [4], in assay [5], in assay [6], in assay [7] and in assay [2] was inactive.
